13 compounds from PubChem BioAssay (NCI) can be followed below.

Values joined by “and” are separate entries in the source; they are usually repeats but may differ in a detail not shown here. Equal entries are not always repeated. This is part of a sample that, as a whole, favours compounds with a hit. Of some 83,000 tested, about 20% had one in any assay.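 Note: values are percent growth. 100 is the growth of untreated cells, values between 100 and 0 indicate rising inhibition; between -100 and 0 indicates cell death.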 Active and inactive are the calls of the source. How the source made its calls: active means growth percent below 10; inactive means the rest.

This experiment deals with MCF7 breast. Briefly: NCI-60 one-dose screen, 48 h (100 = growth as untreated, 0 = no growth, -100 = all killed). To be noted: 10 µM unless noted.
Regarding `O=C(COc1ccc(/C=C2/C(=O)Nc3ccc(Cl)cc32)cc1)Nc1ccc(Br)cc1`, the growth was -26.9% (active).

Turning to `CCCCNc1ccc2c3c(cccc13)C(=O)N(NCC(O)COc1ccc3c(C)cc(=O)oc3c1)C2=O` (stereo not drawn), the growth was 64.6% (inactive).

With `COc1ccc(C(=O)c2c(N)c(C#N)cn2-c2ccc([N+](=O)[O-])cc2)cc1`, the growth was 95.1% (inactive).

Take `C=CC(=O)N1CCN(c2ccc3nc4c(nc3c2C(F)(F)F)C(=O)c2ncccc2C4=O)CC1`: the growth is -66.8% (active).

Regarding `NC(=O)c1ccc(-c2ccc3ncnc(N4CCc5cc(F)c(Cl)cc54)c3c2)cn1`, the growth is 37.7% (inactive).

`Cc1ccc2nc(NC(=O)Nc3cccc(Cl)c3)sc2c1`: the growth is 66.8% (inactive).

For the compound `O=C(c1ccc(Cl)cc1)C1[C@H](c2ccccc2Cl)[C@@H](c2ccccc2)NC12C(=O)Nc1ccccc12` (stereo partly drawn), the growth is -19% (active).

Consider `CCCn1c(NC(=O)c2cccc(C(N)=O)c2)nc2ccc(CN3CCCCC3)cc21`, for which the growth was 75.6% (inactive).

`S=C(NCCc1ccccc1)Nc1ccc(OCc2nc3ccc(Cl)cc3[nH]2)cc1`: the growth was 7.94% (active).

Take `Cc1ccc(Cl)cc1NC(=O)Nc1nc2ccc([N+](=O)[O-])cc2s1`: the growth is 0.201% (active).

As to `C[C@@H]1CN(c2ccc3ncc(C#Cc4cncc(C(=O)Nc5ccc(CN6CCN(C)CC6)c(C(F)(F)F)c5)c4)n3n2)C[C@@H](C)O1`, the growth was -93.1% (active).

As for `O=C1C=CC(=CC=C2N(Cc3ccc4ccccc4c3)c3ccccc3N2Cc2ccc3ccccc3c2)C=C1`, the growth was 15.7% (inactive) and 14.1% (inactive).

For the compound `CNS(=O)(=O)N1CCc2c(Br)c3c(c(OC)c2C1CCc1ccccc1)OCO3` (stereo not drawn), the growth was -22.3% (active).
